# The supplement of paper PMC6555819
# How the values were obtained:
# Test in all cases: PBM binding z-score (relative to random genomic background probes); higher = stronger binding; sequences stand for … in GC…GCGATTGACAGCGTAGAATGAAGG
# [1] = test system: FXR:RXRa (NR concentration 270 nM, RXRa partner concentration 90 nM)
# In short: (§1)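 Ligand-free nuclear receptor dimers were bound for 1 h to custom Agilent 4×180K protein-binding microarrays. Detection used antibodies against each partner (one per run). Binding z-scores rest on regression-normalized fluorescence, with random background probes as the reference.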
# [2] = test system: LXRa:RXRa (NR concentration 270 nM, RXRa partner concentration 90 nM)
# In short: as §1
# [3] = test system: LXRa homodimer (NR concentration 270 nM)
# In short: as §1
# [4] = test system: LXRb:RXRa (NR concentration 270 nM, RXRa partner concentration 90 nM)
# In short: as §1
# [5] = test system: LXRb homodimer (NR concentration 270 nM)
# In short: as §1
# [6] = test system: PPARa:RXRa (NR concentration 270 nM, RXRa partner concentration 90 nM)
# In short: as §1
# [7] = test system: PPARg:RXRa (NR concentration 180 nM, RXRa partner concentration 90 nM)
# In short: as §1
# [8] = test system: PPARg:RXRa 270nM:90nM, anti-RXR (NR concentration 270 nM, RXRa partner concentration 90 nM)
# In short: as §1
# [9] = test system: PPARg:RXRa 30nM:10nM, anti-RXR (NR concentration 30 nM, RXRa partner concentration 10 nM)
# In short: as §1
# [10] = test system: PPARg:RXRa 90nM:30nM, anti-RXR (NR concentration 90 nM, RXRa partner concentration 30 nM)
# In short: as §1
# [11] = test system: PPARg:RXRa DBDmut IVT, anti-RXR (DBD mutation: RXRa K156A/R161A, NR concentration 270 nM, RXRa partner concentration 90 nM)
# In short: as §1
# [12] = test system: PPARg:RXRa IVT, anti-PPARg (NR concentration 270 nM, RXRa partner concentration 90 nM)
# In short: as §1
# [13] = test system: PPARg DBDmut:RXRa IVT, anti-PPARg (DBD mutation: PPARg1 K132A/R137A, NR concentration 270 nM, RXRa partner concentration 90 nM)
# In short: as §1
# [14] = test system: PPARg DBDmut IVT, anti-PPARg (DBD mutation: PPARg1 K132A/R137A, NR concentration 270 nM)
# In short: as §1
# [15] = test system: PPARg homodimer (NR concentration 180 nM)
# In short: as §1
# [16] = test system: PXR:RXRa (NR concentration 270 nM, RXRa partner concentration 90 nM)
# In short: as §1
# [17] = test system: PXR homodimer (NR concentration 270 nM)
# In short: as §1
# [18] = test system: RARa:RXR (NR concentration 270 nM, RXRa partner concentration 90 nM)
# In short: as §1
# [19] = test system: RARa homodimer (NR concentration 270 nM)
# In short: as §1
# [20] = test system: RARb:RXRa (NR concentration 270 nM, RXRa partner concentration 90 nM)
# In short: as §1
Sequence,PBM binding z-score [1],PBM binding z-score [2],PBM binding z-score [3],PBM binding z-score [4],PBM binding z-score [5],PBM binding z-score [6],PBM binding z-score [7],PBM binding z-score [8],PBM binding z-score [9],PBM binding z-score [10],PBM binding z-score [11],PBM binding z-score [12],PBM binding z-score [13],PBM binding z-score [14],PBM binding z-score [15],PBM binding z-score [16],PBM binding z-score [17],PBM binding z-score [18],PBM binding z-score [19],PBM binding z-score [20]
CAAACTAGGTCACCGGAAGGTGAAAGTCCGCATG,4.95,3.97,0.466,3.14,0.0268,5.42,9.29,7.34,5.78,7.31,8.74,8.89,2.99,0.925,4.64,2.98,0.142,4.74,0.555,4.54
CGTCCACGGTCAAAGGTCAGTGAAGAGATGACGG,5.45,4.83,1.87,3.7,-0.0177,5.49,7.71,7.46,5.82,7.93,1.1,3.94,-0.461,-0.195,6.23,4.9,0.288,7.25,2.09,5.01
GCTAGTTGGTCAGTAAAAGGTCACGCACCGGTCG,4.11,4.91,4.69,4.3,0.681,4.73,3.18,5.04,2.52,4.78,1.6,2.94,1.14,0.145,5.9,5.48,1.28,6.73,4.45,4.47
